Compounds with a hit are over-represented: about 1.2% of the library has one in this group of screens.
PriA SSB inh: blocks PriA binding to SSB C-terminal tail. AlphaScreen SSBct-PriA binding, biotinylated peptide. inhibition, % at 33 µM. 430,000 compounds, 0.6% hits; in the data active = inhibition mostly above about 37%, no sharp cut-off; inactive = mostly below about 20%;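 note: plate controls were negative control peptide for no effect and reference peptide for full effect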
BJeLR viability: kills HRASV12-expressing BJeLR cells; inhibition, % (no concentration beside the values); 300,000 compounds, 0.17% hits; BJeLR (HRASV12) viability, CellTiter-Glo ATP luminescence, 48 h; in the data active = inhibition above about 50%
PrP UTR inh: suppresses PrP 5' UTR mRNA reporter expression; cell-based PrP 5' UTR mRNA reporter, plate reader; inhibition, % (test concentration not listed); 340,000 compounds, 0.35% hits; in the data active = inhibition above about 52%; note: 0 = median of the neutral control wells
PrPC TRFRET: cell surface PrPC inhibition, primary TR-FRET screen | P04156 | 370,000 compounds, 0.43% hits | TR-FRET read-out | inhibition, % at 13.8 µM; in the data active = inhibition above about 24%; note: 0% = median of the test wells and 100% = reference compound wells
SARS 3CLpro inh: SARS-CoV 3CLpro protease inhibition. 290,000 compounds, 0.14% hits. P0C6X7. recombinant SARS-CoV 3CLpro, quenched FRET peptide cleavage. inhibition, % at 6 µM; in the data active = inhibition above about 12%
PrPC confirm: confirmation of inhibitors of cell surface human prion protein. shares compounds with PrPC TRFRET. 1,500 compounds, 65% hits. cell surface PrPC level, TR-FRET. inhibition, % at 13.8 µM; in the data active = inhibition above about 25%
LD9 cytotox: counter-screen for PrPc inhibitors: cytotoxicity in LD9 cells; AID 743201; 1,500 compounds, 29% hits; luminescence viability; inhibition, % at 13.8 µM; shares compounds with PrPC TRFRET; in the data active = inhibition above about 9.5%
The depositor's hits bear a star.

For CC(=O)c1cccc(NC(=O)c2c(F)c(F)c(F)c(F)c2F)c1 the results were PriA SSB inh -12.0, BJeLR viability 13.6, PrP UTR inh 2.7, PrPC TRFRET -3.6 and SARS 3CLpro inh 1.3.
Screening CCOc1ccc(-c2cnc(N)n2C)cc1 returned PriA SSB inh 1.6, BJeLR viability 6.8, PrP UTR inh -26.9, PrPC TRFRET 0.8 and SARS 3CLpro inh 1.1.
`O=C(CSc1ccc2ccccc2n1)Nc1ccc(Cl)cc1` gave PriA SSB inh -3.0.
COC(=O)[C@@H]1[C@@H](C(=O)OC)C2(c3ccccc3-c3ccccc32)N(c2ccc(Cl)cc2)N1C#N was read as PriA SSB inh 10.8, BJeLR viability 33.5, PrP UTR inh -1.4, PrPC TRFRET 22.7 and SARS 3CLpro inh 3.0.
O=C1C(Cl)=C(Nc2ccc3cn[nH]c3c2)C(=O)c2ccccc21 was read as PriA SSB inh 9.6, BJeLR viability 87.2*, PrPC TRFRET 70.9*, SARS 3CLpro inh 6.1, PrPC confirm 22.4 and LD9 cytotox 98.3*.
Screening Cc1cnc(-n2nnc(C(=O)NCC(N)=O)c2C)s1 returned PriA SSB inh 0.0.
Cc1ccccc1NC1=NCC(c2ccc([N+](=O)[O-])cc2)S1 (stereo not given) was read as PriA SSB inh 20.4, BJeLR viability 13.3, PrP UTR inh -32.5, PrPC TRFRET 45.7*, SARS 3CLpro inh -1.4, PrPC confirm 44.1* and LD9 cytotox 2.2.
`CCCC(C(=O)NC1CCCC1)N(Cc1ccc2c(c1)OCO2)C(=O)c1snc(C(N)=O)c1N` (stereo not given) gave PriA SSB inh -7.5, BJeLR viability 2.8, PrP UTR inh -15.6, PrPC TRFRET 0.1 and SARS 3CLpro inh -5.6.
For CNC(=O)NC(=O)CSc1nc(-c2cccs2)c(C#N)c(=O)[nH]1 the results were PriA SSB inh -14.0, BJeLR viability 1.7, PrP UTR inh -51.1, PrPC TRFRET 120.0*, SARS 3CLpro inh 3.4, PrPC confirm 123.7* and LD9 cytotox -3.4.
CC(=O)c1cccc(NC(=O)C2=CN3CCS(=O)(=O)N=C3C=C2)c1 was read as PriA SSB inh -6.7, PrP UTR inh -8.4, PrPC TRFRET 46.1*, PrPC confirm 45.5* and LD9 cytotox 5.1.
O=C(Nc1cccc(C(F)(F)F)c1)C(SCCO)c1ccccc1 (stereo not given) was read as PriA SSB inh -3.7, BJeLR viability -10.0, PrP UTR inh -13.1, PrPC TRFRET 5.8 and SARS 3CLpro inh 4.6.
COc1ccc(C)cc1CN1C(=O)c2ccccc2C1=O was read as PriA SSB inh -14.4, BJeLR viability 6.6, PrP UTR inh -9.9, PrPC TRFRET 27.8*, SARS 3CLpro inh -4.2, PrPC confirm -4.2 and LD9 cytotox -5.0.
For Cc1ccc2nc(N(CCCN(C)C)C(=O)c3ccc(Br)s3)sc2c1 the results were PriA SSB inh 10.9, BJeLR viability -0.5, PrP UTR inh -6.8, PrPC TRFRET -4.8 and SARS 3CLpro inh -4.0.
`CCS(=O)(=O)c1ncc(Cl)c(C(=O)Nc2ccc(C)cc2)n1` gave PriA SSB inh -8.7, BJeLR viability 23.1, PrP UTR inh -6.7, PrPC TRFRET 41.9*, SARS 3CLpro inh 3.1, PrPC confirm 44.3* and LD9 cytotox 84.8*.
`O=S(=O)(CCN1CCN(c2ccccc2O)CC1)c1cc(Cl)ccc1Cl` gave PriA SSB inh 1.0, PrP UTR inh -14.3, PrPC TRFRET 35.8*, PrPC confirm 2.9 and LD9 cytotox -2.0.
Screening CCCN1CCCc2cc(CCNC(=O)C(=O)Nc3ccc(OC)c(Cl)c3)ccc21 returned PriA SSB inh 37.0.
Screening Cc1cc(NC(=O)COc2ccc3ccccc3c2Br)no1 returned PriA SSB inh -4.6, PrP UTR inh -67.5, PrPC TRFRET 80.5*, PrPC confirm 101.0* and LD9 cytotox -2.0.
COc1ccc2nc(-c3ccc(Cl)c(NC(=O)C(C)Oc4cccc(F)c4)c3)cn2n1 (stereo not given) was read as PriA SSB inh -17.0.
`CC(=O)C1=CN(CC2CCCCC2)CCC1=O` gave PriA SSB inh -2.7, PrP UTR inh -16.6 and PrPC TRFRET 1.6.
`O=c1[nH]c(Cc2ccccn2)nc2scc(-c3ccccc3Cl)c12` gave PriA SSB inh 0.5, BJeLR viability 4.0, PrP UTR inh -12.1, PrPC TRFRET 25.9*, SARS 3CLpro inh 8.1, PrPC confirm 10.8 and LD9 cytotox -3.5.
For CCOC(=O)c1c(C)[nH]c(C(=O)C(C)OC(=O)c2cccc(OCc3c(C)noc3C)c2)c1C (stereo not given) the results were PriA SSB inh -4.6, BJeLR viability -1.9, PrP UTR inh -9.8, PrPC TRFRET 38.3*, SARS 3CLpro inh 4.1, PrPC confirm 26.3* and LD9 cytotox 5.1.
Screening Cc1ccnc2c1ccc1ccccc12 returned PriA SSB inh -3.3, BJeLR viability 3.5, PrP UTR inh 8.7, PrPC TRFRET 9.4 and SARS 3CLpro inh -0.2.
For C[n+]1cc2c3c(ccc2c2ccc4cc5c(cc4c21)OCO5)OCO3 the results were PrPC TRFRET 86.9*, PrPC confirm 100.5* and LD9 cytotox 98.8*.
For COc1cc(-c2nc3ccccn3c2NCc2ccccc2)ccc1SC1CCCCC1 the results were PriA SSB inh -5.3, BJeLR viability 7.5 and PrP UTR inh -8.0.
`CCOC(=O)CCC(=O)N1CCC(CSc2ccccn2)CC1` gave PriA SSB inh -8.0.
`CCOC(=O)C(C)Sc1nc2c(c(-c3cccs3)c1C#N)CCC2` (stereo not given) gave PriA SSB inh -11.1, BJeLR viability -10.8, PrP UTR inh -9.8, PrPC TRFRET 65.4*, SARS 3CLpro inh 3.2, PrPC confirm 76.2* and LD9 cytotox -4.2.
Screening N#Cc1ccc(NC(=O)Nc2ccc(Cl)cc2)cc1 returned PriA SSB inh -28.7, BJeLR viability 12.3, PrP UTR inh -39.5, PrPC TRFRET 26.6*, SARS 3CLpro inh 3.2, PrPC confirm 32.4* and LD9 cytotox 16.2*.
`Cc1cnc(NC(=O)c2cc(S(=O)(=O)N(C)C)ccc2N2CCCC2)s1` gave PriA SSB inh -0.2, PrPC TRFRET 72.1*, PrPC confirm 79.3* and LD9 cytotox -8.2.
For CN(C)S(=O)(=O)c1ccc(N2CCCC2)c(C(=O)Nc2nccs2)c1 the results were PriA SSB inh 6.1, PrP UTR inh 3.9, PrPC TRFRET 51.8*, PrPC confirm 53.7* and LD9 cytotox -4.7.
`CCOc1ccc(-c2ccc(=O)n(CCNC(=O)NCc3ccccc3)n2)cc1` gave PriA SSB inh -4.0.
Screening CC(=O)Nc1ccc2[nH]c(C)c(CC=C(Cl)Cl)c(=O)c2c1 returned PriA SSB inh -2.5, BJeLR viability -3.2, PrP UTR inh -9.2, PrPC TRFRET 36.8*, SARS 3CLpro inh -2.3, PrPC confirm 53.8* and LD9 cytotox -3.1.
Screening COc1ccc(C2CC(=O)Oc3cc(OC)c(OC)c(OC)c32)cc1 (stereo not given) returned PriA SSB inh -1.0, PrP UTR inh -10.9 and PrPC TRFRET -2.3.

Screening results deposited in PubChem by several laboratories.
